High-throughput results: PubChem, several laboratories
NPR1 activator: GC-A (human) enzyme activation; P16066; HEK293 GC-A cells, cGMP TR-FRET, EC30 ANP; 0% at EC30 ANP, 100% saturating ANP; activation, % at 10 µM; 370,000 tested, 0.14% active; AID 1671463; in the data active = activation above about 40%
m5-HT2A agonist: activates the mouse 5-HT2A serotonin receptor; P35363; CHO-K1 mHTR2A beta-arrestin complementation, luminescence; percent of 30 µM serotonin response; activation, % at 7.6 µM; 360,000 tested, 0.66% active;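 active = activation above a run cutoff, the mean activation of all tested compounds plus 3 SD, cut at about 14% in these data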
Target sequence (P35363 whole entry, looked up): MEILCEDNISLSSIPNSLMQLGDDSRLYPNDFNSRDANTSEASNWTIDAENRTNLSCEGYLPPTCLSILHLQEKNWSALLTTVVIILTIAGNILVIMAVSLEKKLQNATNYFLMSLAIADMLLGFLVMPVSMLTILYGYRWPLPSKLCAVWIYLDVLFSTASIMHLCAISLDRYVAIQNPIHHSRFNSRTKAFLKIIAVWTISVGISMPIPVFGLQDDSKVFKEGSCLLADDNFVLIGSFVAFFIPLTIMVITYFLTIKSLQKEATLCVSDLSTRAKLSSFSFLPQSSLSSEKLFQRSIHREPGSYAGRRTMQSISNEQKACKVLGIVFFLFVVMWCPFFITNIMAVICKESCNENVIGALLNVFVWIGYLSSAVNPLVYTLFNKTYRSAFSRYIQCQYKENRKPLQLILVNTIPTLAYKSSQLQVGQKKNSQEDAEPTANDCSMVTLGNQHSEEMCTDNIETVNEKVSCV
MsrA inhibitor: inhibits bovine methionine sulfoxide reductase A; purified bovine MsrA, absorbance read-out; inhibition, % at 15.5 µM; 360,000 tested, 0.75% active; AID 651718; in the data active = inhibition above about 4.5%
bovine MsrA act: bovine methionine sulfoxide reductase A activation. AID 602163. activation, % at 10.6 µM. purified bovine MsrA, absorbance read-out. 360,000 tested, 0.3% active; in the data active = activation above about 7.5%
NPR2 activator: GC-B (human) receptor activation | P20594 | HEK293-GC-B cells, CNP EC30, cGMP TR-FRET; 0% at EC30 CNP, 100% saturating CNP | activation, % at 10 µM | 370,000 tested, 0.11% active;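 active = activation at 10 µM reaching about 35% in either raw or pattern-adjusted values, limit read from the data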
Numbers stand for hits; – = inactive; · = not tested or not shown. Compounds with a hit are over-represented: about 1.8% of the library has one in this group of screens.

SMILES | NPR1 activator | m5-HT2A agonist | MsrA inhibitor | bovine MsrA act | NPR2 activator
COc1ccc(OC)c(S(=O)(=O)ON2C(=O)c3ccccc3C2=O)c1 | 44.5 | – | – | – | 44.4
CN(c1ccccc1)S(=O)(=O)c1ccc(NC(=O)c2nc(S(C)(=O)=O)ncc2Cl)cc1 | 49 | – | – | – | 38
COC(=O)c1cc2c(C)c(C)c3ccccn3c-2c1C(=O)OC | – | – | – | – | –
Nc1c(C(=O)NCc2ccccc2)sc2nc(N3CCOCC3)c3c(c12)CCCC3 | 42.6 | – | – | – | 36.4
O=C(Nc1ccc2ncccc2c1)c1ccccc1 | – | – | – | – | –
O=C(COc1ccc(Cl)cc1Cl)NCc1ccco1 | – | – | – | – | –
CS(=O)(=O)c1ccc2nc(NC(=O)c3ccccc3)sc2c1 | – | – | – | – | –
CC(C)CNc1nnnc2c1sc1nc(N3CCOCC3)c3c(c12)CC(C)(C)SC3 | 51.8 | – | – | – | 40.0
COc1ccc(CN(C)CC#Cc2ccccc2)c(OC)c1 | – | · | · | · | –
COc1ccc(/C=N/Nc2ccccn2)cc1OC | – | – | 4.6 | – | –
COc1cc(/C=N/Nc2ccccn2)ccc1O | – | – | – | – | –
COc1cc(NC(=O)C2CC(c3ccc(Cl)cc3)=NO2)cc(OC)c1OC (stereo not given) | – | – | – | – | –
O=C(N[C@@H](Cc1cccnc1)C(=O)N1CCC[C@H]1C(=O)NCCc1ccccc1Cl)c1ccc(Cl)cc1Cl | – | · | – | · | –
Cc1ccc(-c2nnc(Nc3ccc(O)cc3)c3ccccc23)cc1S(=O)(=O)NCCO | – | – | – | – | –
C=C(C)[C@H]1CC=C(C(=O)O)CC1 | – | · | · | · | –
CCc1noc(C)c1C(=O)Nc1nc(-c2ccc(NC(C)=O)cc2)cs1 | – | – | – | – | –
COc1ccc(-n2c(SCC(=O)Nc3cc(C)on3)nc3c([nH]c4ccccc43)c2=O)cc1 | 77.2 | – | – | – | –
Cc1c(N2C(=O)/C(=C/c3ccccc3)SC2=S)c(=O)n(-c2ccccc2)n1C | – | – | 4.5 | – | –
CCN(CC)CCCNC(=O)c1cc2nc3c(c(C(F)(F)F)n2n1)CCc1ccccc1-3 | – | – | – | – | –
COCCCN1C(=O)[C@H](CC(=O)NCCCN2CCCC2=O)[C@]2(C(=O)OC)CCCCC=C12 | – | · | · | · | –
CCS(=O)(=O)c1ncc(Cl)c(C(=O)Nc2ccc(S(=O)(=O)N3CCC(C)CC3)cc2)n1 | 41 | – | – | – | –
CC1(C)Cc2c(c(N3CCOCC3)nc3sc4c(NN)ncnc4c23)CS1 | – | – | – | – | –
COc1cccc(/C=C2\CC3(OC(=O)C4CCCCC4)CCCN2C3)c1 (stereo not given) | – | · | · | · | –
Clc1ccc(-n2nnnc2SCc2c(-c3ccccc3)nc3sccn23)cc1 | – | – | – | – | 39.0
COCc1cc(Sc2cccc(Cl)c2Cl)nc(-c2ccccc2)n1 | – | – | – | 22.7 | –
SMILES | NPR1 activator | m5-HT2A agonist | MsrA inhibitor | bovine MsrA act | NPR2 activator
O=C(/C=C/c1ccc2c(c1)OCO2)N1CCN(c2n[nH]c(=O)[nH]c2=O)CC1 | – | – | 4.6 | – | –
C/C(=N\NC(=O)c1cc(-c2ccccc2)nc2ccccc12)c1ccc(Cl)cc1 | – | · | · | · | –
CCCOc1ccccc1N/C(=N\S(=O)(=O)c1ccc(C)cc1)Nc1nc(C)cc(C)n1 | 45 | – | – | – | 54
O=Cc1ccc(-c2ccc([N+](=O)[O-])cc2Cl)o1 | – | – | 5.5 | – | –
O=C(O)[C@H]1CCCC[C@H]1C(=O)NCCc1ccccc1 | – | – | – | – | –
C=CCn1c(=O)c2c(C)c(C)sc2n2c(Nc3ccc(OC)cc3)nnc12 | – | – | – | – | 39
CN1CCN(c2nc(-c3ccccc3)ncc2S(C)(=O)=O)CC1 | – | – | – | – | –
COCC(=O)N1CCN(C(=O)C(=O)c2cccc(C(F)(F)F)c2)CC1 | – | · | – | · | –
CCOC(=O)[C@@]12CCCC3=C1N(CCC3)C(=O)[C@H]2CC(=O)NCCc1ccccc1OC | – | · | · | · | –
Cn1c(SCC(=O)NCC2CCCO2)ncc(C(=O)Nc2ccc(Cl)cc2)c1=O (stereo not given) | 45 | – | – | – | –
O=C(NCCO)C(=O)NCC1OCCCN1S(=O)(=O)c1cccs1 (stereo not given) | – | – | – | – | –
Cc1ccc(C(=O)c2ccc(CC(=O)O)n2C)cc1 | – | – | – | – | –
O=C(/C=C/c1ccc2c(c1)OCO2)Nc1nc(-c2ccccc2)cs1 | – | – | 4.8 | – | –
C[C@H]1[C@@H](c2ccccc2)OC(O)([C@H](Cc2ccccc2)NC(=O)OC(C)(C)C)CN1C (stereo not given in full) | – | · | · | · | –
COC(=O)c1cc(C(=O)Nc2cc(C)ccn2)cc([N+](=O)[O-])c1 | – | 14.5 | – | – | –
CSC1=C(C#N)C(=O)NC(c2ccccc2O)S1 (stereo not given) | – | – | – | – | –
CC(=O)c1sc(NC(=O)c2cccc(N3C(=O)CCC3=O)c2)nc1-c1ccccc1 | – | – | – | – | –
CSCCC(c1nnnn1-c1c(C)cccc1C)N1CCN(C/C=C/c2ccccc2)CC1 (stereo not given) | – | – | – | – | –
COC(=O)c1ccc2c(c1O)C(=O)c1ccccc1C2=O | – | – | – | 9.3 | –
CC(=O)Nc1ccc(S(=O)(=O)C(C#N)c2nc3ccccc3nc2NCCCO)cc1 (stereo not given) | – | – | 4.6 | – | –
O=C(/C=C/c1ccc2c(c1)OCO2)Nc1c(C(=O)O)[nH]c2ccccc12 | – | – | 4.7 | – | –
COc1ccccc1N=Nc1c(C)n[nH]c1C | – | – | 4.6 | – | –
Cc1cccc(NC(=O)Nc2ccccc2C(=O)N2CCCC2)c1 | – | · | · | · | –
COc1ccc(C(=O)N2CCc3cc(OC)c(OC)cc3C2)cc1OC | · | – | – | – | ·
COCCNCCCCOc1c(Cl)cc(C)cc1Br | – | – | – | – | –
SMILES | NPR1 activator | m5-HT2A agonist | MsrA inhibitor | bovine MsrA act | NPR2 activator
CN1CCN(C(=O)/C(=C/c2ccc(N(C)C)cc2)NC(=O)c2ccccc2)CC1 | – | – | 4.6 | – | –
CC(=O)c1ccc(-c2ccc(C(=O)N3CCN(c4ccc(F)cc4)CC3)o2)cc1 | – | – | – | – | –
COc1ccc(-n2c(SCC(=O)Nc3cc(C)on3)nc3c([nH]c4ccccc43)c2=O)cc1OC | 71.5 | – | – | – | –
Cc1cccc(-c2nnc(SCC(=O)Nc3ccc(-c4nc5ccc(C)cc5s4)cc3)n2Cc2ccco2)c1 | – | · | · | · | –
Cc1ccc(NC(=O)CSc2nc(C)cc(=O)[nH]2)c(C)c1 | – | · | · | · | –
O=C(NCc1ccco1)c1ccc(COc2cc(Cl)ccc2Cl)cc1 | 41 | – | – | – | –
CCCCCn1cnc2c(=S)nc(N)[nH]c21 | 74.8 | – | – | – | 80.7
